Assay outcomes as filed in PubChem.
PLCb3 inh – human PLC-beta3 inhibitors, primary screen, biochemical, fluorescence. Purified PLC-beta3, fluorogenic substrate. 1-phosphatidylinositol 4,5-bisphosphate phosphodiesterase beta-3 (Homo sapiens), Q01970. inhibition, % at 12.2 µM. hit rate 0.18% among 370,000. AID 720704, 2013; in the data active = inhibition above about 11%
PLC-gamma1 inh – PLC-gamma1 enzyme inhibitors, primary screen, biochemical, fluorescence, purified enzyme; inhibition, % at 12.2 µM; 1-phosphatidylinositol 4,5-bisphosphate phosphodiesterase gamma-1 (Homo sapiens), P19174; AID 720700, 2013; fluorogenic substrate; hit rate 0.84% among 370,000; in the data active = inhibition above about 9.5%
FAS-TE inh – FAS thioesterase domain inhibitors, primary screen, biochemical, fluorescence intensity, uHTS; inhibition, % at 15 µM; AID 602261, 2012; recombinant FAS-TE, OMFH fluorogenic substrate, fluorescence endpoint; Fatty acid synthase (Homo sapiens), P49327; hit rate 0.67% among 360,000;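 active = compounds whose normalised, plate-corrected inhibition of enzyme fluorescence in the single-dose primary screen is 50% or more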
Cardio protect – cardioprotection against H2O2-induced cell death, primary screen, uHTS, H9c2 cells, ATPLite luminescence | H9c2 cardiomyocytes, H2O2 injury protection, 2 h | protection from H2O2 cell death, % at 20 µM | hit rate 0.63% among 360,000;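 active = compounds giving at least 50% protection of heart cells from peroxide-induced death in the single-dose screen, raw or plate-pattern-corrected value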
Large screens that a line does not name were inactive. Compounds with a hit are over-represented: about 2.2% of the library has one in this group of screens.

CCOC(=O)CC[C@@]1(C(=O)OCC)C[C@@H](CC(=O)NCc2ccc(C)o2)C(=O)N2CCCC=C21	none (no result: FAS-TE inh, Cardio protect)
CCOc1ccc(-n2c(SCC(=O)Nc3ccc(S(=O)(=O)Nc4nccs4)cc3)nnc2-c2ccccc2)cc1	none (no result: FAS-TE inh, Cardio protect)
CCOc1cc(/C=N\NC(=O)c2ccc(NC(=O)C(C)(C)C)cc2)ccc1OC(=O)c1cccc(C)c1	Cardio protect 65.9
CCC(C(=O)OCC(=O)C1(O)CCC2C3CCC4=CC(=O)CCC4(C)C3C(O)CC21C)C(C)C (stereo unspecified)	none
CC(=O)N1CCc2cc(S(=O)(=O)NC3CCN(C(=O)CCl)CC3)ccc21	none (no result: FAS-TE inh, Cardio protect)
O=C(N=C1N=C2C=CC(Br)=CN2Cc2ccccc21)c1ccc([N+](=O)[O-])cc1[N+](=O)[O-]	PLCb3 inh 11, PLC-gamma1 inh 13
O=C(Nc1nc(-c2cc(F)ccc2F)cs1)C1=NN(c2ccccc2)C(=O)CC1	Cardio protect 51
CC(NC(=O)c1ccc(Br)o1)C1CC2CCC1C2 (stereo unspecified)	none
COc1ccc(-n2nc(C(=O)Nc3ccc(OC)c(OC)c3)c3c4ccccc4n(C)c3c2=O)cc1	none
CCOC(=O)c1c(C)[nH]c(C)c1C(=O)COc1ncnc2cc([N+](=O)[O-])ccc12	Cardio protect 65
N#Cc1ccc(Nc2nc(-c3ccc(O)cc3O)cs2)cc1C(F)(F)F	FAS-TE inh 60.7 (no result: PLCb3 inh, PLC-gamma1 inh)
C[C@H](CO)N1C[C@H](C)[C@@H](CN(C)CC2CCCCC2)Oc2c(NS(=O)(=O)c3ccccc3)cccc2C1=O	PLCb3 inh 11
C/C(=N\Nc1ccc2nncn2n1)c1ccccn1	Cardio protect 57.7
Cc1ccc(S(=O)(=O)/N=C/c2cc(Br)ccc2O)cc1	Cardio protect 53.5
COc1ccc(S(=O)(=O)N(C)C[C@H]2Oc3c(NC(=O)C4CCCCC4)cccc3C(=O)N([C@H](C)CO)C[C@@H]2C)cc1	PLC-gamma1 inh 9.6
COC(=O)[C@H]1C[C@@]2(N3CCCC3)c3ccccc3N[C@H]2N1S(=O)(=O)c1ccc([N+](=O)[O-])cc1	none (no result: FAS-TE inh, Cardio protect)
CN(Cc1ccccc1)C(=O)COC(=O)COc1ccc(Cl)cc1	none
CC(Oc1ccc(Br)cc1)C(=O)Nc1nc(-c2ccccn2)cs1 (stereo unspecified)	Cardio protect 49.2
Cc1ccccc1C1c2[nH]c3ccccc3c2C[C@H]2C(=O)N(c3ccccc3C(=O)NCCCN3CCOCC3)C(=O)N12 (stereo partly specified)	Cardio protect 55
O=C1C(=O)N(Cc2ccc(-c3ccccc3)cc2)c2ccc(OC(F)(F)F)cc21	none (no result: FAS-TE inh, Cardio protect)
O=C(NNC(=O)c1ncc(Cl)c(Cl)c1Cl)c1ccc(F)cc1	Cardio protect 77.7
CCc1cc2c(SCC(=O)c3ccc(Cl)s3)ncnc2s1	PLC-gamma1 inh 10
COc1ccccc1CC(NC(C)=O)C(=O)NC1CCN(C(=O)Nc2cccc(F)c2)CC1 (stereo unspecified)	none
CCC[C@H]1[C@@H](OC(=O)N2CCCC2)CC[C@@]23CCCN2C(=O)CCC[C@@H]13	none (no result: FAS-TE inh, Cardio protect)
CCN(CC)CCn1c(NC(=O)c2ccc(Cl)cc2)nc2ccccc21	Cardio protect 62.5
Cc1cccc([C@@H]2[C@@H]3C(=O)N(Cc4ccccc4)C(=O)[C@@H]3[C@]3(Cc4ccccc4)C(=O)N(c4cccc(Cl)c4)C(=O)N23)c1	FAS-TE inh 82
CN1C/C(=C/c2ccccc2[N+](=O)[O-])C(=O)/C(=C\c2ccccc2[N+](=O)[O-])C1	none
C[C@@]12C(=O)N(c3ccc(F)cc3)C(=O)N1[C@@H]1c3ccccc3OC[C@@H]1[C@H]2c1ccccc1	none
CC(C)OCCCNC(=O)CCC(=O)NNc1nc2ccccc2c2nc(-c3ccccc3)nn12	Cardio protect 84.4
COc1cc(/C=N/NC(=O)c2cc(-c3ccc4c(c3)OCO4)n[nH]2)ccc1O	Cardio protect 73.6
Cc1ccc(/C=C2/SC(=S)N(CCCC(=O)Nc3cc([N+](=O)[O-])ccc3O)C2=O)cc1	none
C[C@H](CO)N1C[C@H](C)[C@@H](CN(C)C(=O)Nc2ccc(C(F)(F)F)cc2)Oc2c(NC(=O)Nc3ccc(C(F)(F)F)cc3)cccc2C1=O	FAS-TE inh 79
NC(=O)C1CCN(C(=O)CCn2c(=O)oc3ccccc32)CC1	none
N#CC1=C(N)Oc2c(O)cc3ccccc3c2C1c1ccsc1 (stereo unspecified)	Cardio protect 58.5
CC(=O)C1=C(C)N(Cc2ccc(Br)cc2)C(=S)NC1c1cccc(Br)c1 (stereo unspecified)	none (no result: FAS-TE inh, Cardio protect)
CCOC(=O)C1CSCCS(=O)(=O)N1Cc1ccc(F)cc1F (stereo unspecified)	none (no result: FAS-TE inh, Cardio protect)
CC(C)c1ccccc1NC(=O)COC(=O)c1c2c(nc3ccccc13)CCN(Cc1ccccc1)C2	Cardio protect 66.2
CCN(CC(=O)Nc1ccc(OC)cc1)C(=O)c1cc([N+](=O)[O-])ccc1N1CCOCC1	none
O=C(NCC(c1ccccc1)c1ccccc1)[C@H](Cc1c[nH]c2ccccc12)NC1(C(=O)NC2CCCCC2)CCCCCC1	none (no result: FAS-TE inh, Cardio protect)
Brc1ccc(CSc2ccc3nnc(-c4cccnc4)n3n2)cc1	Cardio protect 68
CCc1nc2ccccc2c(C(=O)OCc2nc3ccccc3c(=O)[nH]2)c1C	Cardio protect 55.7
Cc1cccc(N=Cc2cc(Br)cc(Cl)c2O)c1	Cardio protect 54
O=C(CN1C(=O)CCC1=O)NC(=O)NC1CCCC1	none
COc1ccc(CNC(=O)/C=C/c2ccccc2[N+](=O)[O-])cc1	none
COc1ccc(CN2C(=O)C(C)Nc3ncnc(N4CCN(c5ccccc5)CC4)c32)cc1 (stereo unspecified)	none
CC(C)CC1OC(C)CC2=C1C(=O)OC(C)(C)O2 (stereo unspecified)	none (no result: Cardio protect)
COc1cc(-c2cnc3c(NC=O)cc(-c4cccnc4)cn23)cc(OC)c1OC	Cardio protect 76.0
Cc1cccc(NC(=O)COc2cccc3c2CCNC3=O)c1	Cardio protect 59.4
CCc1cc2cccc(C)c2nc1SCC(=O)N1CCN(C(=O)c2ccco2)CC1	Cardio protect 59
CCC(C)N(c1nc(C)nc2c1nnn2Cc1ccccc1)C(C)CC (stereo unspecified)	none (no result: FAS-TE inh, Cardio protect)
CC1(C)CC(Cc2ccc(C(=O)c3ccccc3)cc2)N(C(=O)OC(C)(C)C)N1 (stereo unspecified)	PLC-gamma1 inh 11.3
CC1(C)C=C2C(N(CC3CC3)C(=N)N2C(=O)OCc2ccccc2)n2c(=O)n(-c3ccccc3)c(=O)n21 (stereo unspecified)	none (no result: FAS-TE inh, Cardio protect)
Cc1nc2ccccc2c2oc(C(=O)Nc3ccc4c(c3)OCCO4)cc12	Cardio protect 99.5
O=C(c1cc2nc(-c3ccccc3)cc(-c3ccccc3)n2n1)N1CCN(C(=O)c2ccco2)CC1	Cardio protect 104
CCOC(=O)C1=C(COC(=O)/C=C/c2ccc(F)cc2)NC(=O)NC1C (stereo unspecified)	Cardio protect 45
O=C(CC1CCCC1)N[C@H](C(=O)N1CCC[C@H]1C(=O)NCCc1ccccc1Cl)c1ccccc1	none (no result: FAS-TE inh, Cardio protect)
CC(C)[C@H](NC(=O)c1ccccc1Cl)C(=O)Nc1nc(-c2ccccn2)cs1	Cardio protect 70.2
CC(C)CC(CCOCCO)NC(=O)OCc1ccccc1[N+](=O)[O-] (stereo unspecified)	none (no result: FAS-TE inh, Cardio protect)
Cc1ncc(CO)c2c1Oc1nc(-c3ccccc3)nc(SCC(=O)N3CCCCC3)c1C2	Cardio protect 74
CCCCn1nc(C(=O)Oc2ccc3c(C)cc(=O)oc3c2)c2ccccc2c1=O	Cardio protect 52
CC(Oc1ccc(Br)cc1)C(=O)N(Cc1ccccc1)c1c(N)n(Cc2ccccc2)c(=O)[nH]c1=O (stereo unspecified)	none
COCCCNC(=O)C[C@H]1C[C@@]2(C(=O)OC)C(=C[C@H](COCc3ccccc3)O[C@@H]2C)N(Cc2ccco2)C1=O	none (no result: FAS-TE inh, Cardio protect)
COc1cc(-c2cnc3c(NC=O)cc(-c4ccsc4)cn23)cc(OC)c1OC	Cardio protect 56.1
O=C(CN1C(=O)C2CC=CCC2C1=O)Nc1nc(-c2ccc(F)c(F)c2)cs1 (stereo unspecified)	Cardio protect 82.1
Cc1nnc(SCC(=O)N(C2CCCCC2)C2CCS(=O)(=O)C2)n1C (stereo unspecified)	none
C=CCCC(=O)N1CCC(C(=O)NC2CCCc3ccccc32)CC1 (stereo unspecified)	none (no result: FAS-TE inh, Cardio protect)
